# In PubChem BioAssay (NCI):
# The panel holds about 83,000 compounds, 20% with a hit somewhere; the sample as a whole holds those more often.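 In brief: 96-well plates, 48 h treatment, single concentration, percent growth endpoint.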 Unmarked numbers belong to inactive results. The source made the active and inactive calls. How the source made its calls: active means growth percent below 10; inactive means the rest.
# Legend:
# Experiment in all cases: NCI-60 one-dose screen, 48 h (100 = growth as untreated, 0 = no growth, -100 = all killed)
# Details in all cases: 10 µM unless noted
# T-47D breast = tested on: T-47D breast
# BT-549 breast = tested on: BT-549 breast
# MDA-MB-435 melanoma = tested on: MDA-MB-435 melanoma
# SW-620 colon = tested on: SW-620 colon
# MCF7 breast = tested on: MCF7 breast
# HCT-116 colon = tested on: HCT-116 colon
# HCC-2998 colon = tested on: HCC-2998 colon
# KM12 colon = tested on: KM12 colon
SMILES,growth (T-47D breast),growth (BT-549 breast),growth (MDA-MB-435 melanoma),growth (SW-620 colon),growth (MCF7 breast),growth (HCT-116 colon),growth (HCC-2998 colon),growth (KM12 colon)
Oc1ccc(CSc2nnc(-c3ccncc3)n2-c2ccccc2)c2cccnc12,14.5%,41.9%,20%,16.5%,2.74% (active),22.5%,35.9%,16.9%
COc1ccc(-c2oc3cc(O)cc(O)c3c(=O)c2OC)cc1O,22.6%,40.3%,-34.3% (active),29.6%,25.8%,12.4%,,26.2%
C=C1C(=O)O[C@@H]2C[C@@H](C)/C=C\C(=O)[C@](C)(OC(C)=O)C[C@H](OC(=O)/C(C)=C\C)[C@@H]12,-72.8% (active),-9.56% (active),-53.4% (active),-29.5% (active),11.2%,-70.3% (active),,11.9%
Cc1ccc(-c2cc(-c3ccc(N(C)C)cc3)n3c(n2)nc2ccccc23)cc1,6.32% (active),82.2%,65.3%,80.1%,59.2%,39.4%,80.3%,78.4%
Cn1ccnc1C(=O)/C=C/c1ccc(C(=O)Nc2ccc(NC(=O)CCNC(=O)c3csc(Br)n3)cc2)cc1,58.9%,65.4%,44.2%,14.1%,17.7%,20.5%,106%,33.3%
O=C(COc1ccc(/C=C2\SC(=O)NC2=O)cc1)Nc1ccc(C(=O)/C=C/c2cc3ccccc3nc2Cl)cc1,54.7%,67.7%,13.6%,88.7%,-4.07% (active),-57.2% (active),64.6%,59.5%
CCC(CC)n1c(=O)c(SC2=NC3C(NN2)N(CC)C(=O)N3CC)c(C(=O)O)c2ccccc21 (configuration not stated),68.4%,-21.6% (active),0.0073% (active),21.7%,17.4%,6.91% (active),24%,20.7%
CCN1C(=O)N(CC)C2SC(N/N=C/c3ccccc3F)=NC21 (configuration not stated),61.9%,-20.1% (active),-53.5% (active),19%,16.2%,13.6%,17.1%,11.8%
CS(=O)(=O)c1nccc(-c2c(-c3ccc(F)c(OCCc4ccc(F)cc4)c3)nc3sccn23)n1,-75.5% (active),57.2%,87.2%,67.1%,-61% (active),47.6%,-91% (active),-42.9% (active)
Cc1nn(-c2ccccc2)cc1/C=N/Nc1nc(Nc2ccccc2)nc(Nc2ccc(S(N)(=O)=O)cc2)n1,18.9%,21.5%,-31.8% (active),-14.3% (active),-69.9% (active),-40.9% (active),-17.2% (active),9.04% (active)
O=C(/C=C/c1cn(-c2ccccc2)nc1-c1ccc(Cl)cc1)c1cc2ccccc2oc1=O,44.1%,92.5%,57.6%,74%,33.9%,25.4%,102%,80.3%
O=[N+]([O-])c1ccc(-c2nnc(SCc3ccc(O)c4ncccc34)o2)cc1,9.66% (active),27.4%,19%,,6.95% (active),12.7%,28%,13.8%
CC(C)(C)OC(=O)N1CCN(S(=O)(=O)/N=C2\NC(=O)NC2=C(Cl)Cl)CC1,75.3%,101%,103%,,79.7%,98%,75%,107%
CC(=O)c1ccc(NC(=O)COc2ccc(C3SCC(=O)N3c3ccc(Br)cc3)cc2)cc1 (configuration not stated),88.7%,95.7%,102%,,89.6%,91%,103%,98.2%
O=C(Cn1cc(CN2C(=O)c3ccc([N+](=O)[O-])cc3C2=O)nn1)Nc1ccccc1Br,104%,115%,109%,,94.3%,98.8%,101%,102%
C#C[C@]1(O)CC[C@H]2[C@@H]3CC=C4c5sc(C6CC6)nc5CC[C@]4(C)[C@H]3CC[C@@]21C,73.8%,90.5%,,91.2%,64.7%,71.4%,83.6%,

SMILES,growth (T-47D breast),growth (BT-549 breast),growth (MDA-MB-435 melanoma),growth (SW-620 colon),growth (MCF7 breast),growth (HCT-116 colon),growth (HCC-2998 colon),growth (KM12 colon)
CS(=O)(=O)c1nccc(-c2c(-c3ccc(F)c(OCCc4ccccc4)c3)nc3sccn23)n1,-4.49% (active),104%,104%,,4.77% (active),92.5%,-46.4% (active),77.5%
C=C1C(=O)O[C@@H]2C[C@@H](C)CCC(=O)[C@](C)(OC(C)=O)C[C@H](OC(=O)/C(C)=C\C)[C@@H]12,39%,80.3%,65.9%,,35.1%,25.3%,,91.6%
O=C(Nc1cccc(Cl)c1)Nc1nc2ccc([N+](=O)[O-])cc2s1,-11.7% (active),-28.7% (active),-8.69% (active),,4.68% (active),0.143% (active),5.59% (active),0.174% (active)
COc1cc(C2=NN(C(C)=O)C(c3ccc(N4CCOCC4)cc3)C2)cc(OC)c1OC (configuration not stated),97.1%,92.2%,,105%,96.3%,95.7%,107%,
CCOC(=O)C1=C(C)Nc2nc3ccccc3n2C1c1cccc(Br)c1 (configuration not stated),88.1%,76.9%,7.44% (active),,38.3%,81.4%,93.1%,65.6%
CCN(CC)CCCC(C)NCC(=O)NC(c1ccc2c(c1)OCO2)c1cc(Cl)c2cccnc2c1O (configuration not stated),40.1%,79%,8.56% (active),,7.35% (active),7.29% (active),-11.4% (active),9.46% (active)
CC1COc2c(N3CCN(C)CC3)c(F)cc3c(=O)c(C(=O)N/N=C/c4cc[nH]c4)cn1c23 (configuration not stated),47.2%,59.5%,12.2%,,-5.35% (active),-80.1% (active),22.6%,46.4%
O=C(c1cccc(F)c1)n1ccc2cc(NC(=S)Nc3cccnc3)ccc21,93.7%,97.6%,99%,,85.7%,105%,99.7%,
Nc1ccc(-c2nnc(SCc3ccc(O)c4ncccc34)o2)cc1,-19.7% (active),-11.7% (active),7.57% (active),,2.52% (active),0.176% (active),14.3%,0.48% (active)
NCCN1CCN(c2nc(-c3ccccc3)nc3nc(-c4ccccc4)oc23)CC1,-16.2% (active),92.5%,-77.6% (active),,-88.3% (active),-82.2% (active),-14.4% (active),-55.4% (active)
COc1cc(CNC(=O)/C=C/c2ccccc2)ccc1OCC(=O)NO,99.6%,107%,102%,,89.9%,98.7%,104%,99.3%
CCCC(=O)NC(c1cccnc1)c1cc(Cl)c2cccnc2c1O (configuration not stated),27.7%,68.8%,38.1%,,12.5%,29.1%,51.2%,30.7%
COc1cc2c3c(n(CCCNC4CCCC4)c(=O)c2cc1OC)-c1cc2c(cc1C3=O)OCO2,86%,74.8%,-49.6% (active),,-74.8% (active),-90.9% (active),23.2%,65.6%
COc1ccc(/C=N/Nc2nc(Nc3ccccc3)nc(Nc3ccc(S(N)(=O)=O)cc3)n2)cc1,63.1%,85.7%,76.6%,,41%,50.2%,87%,74.4%
NS(=O)(=O)c1ccc(-n2cc(CC=O)nn2)cc1,102%,111%,102%,,93.6%,108%,97.9%,112%
